Data: the supplement of paper PMC10849652
Of roughly 7,900 targets only a part is listed; those with a hit were picked by preference. About 0.6% of all pairs of compound and target were hits.

Tests used:
Assay in all cases: log2 fold change, soluble protein after heating vs DMSO (PISA); higher = thermal stabilisation; K562 cells, 10 uM, 30 min; active = over 0.2 and 3.5 SD of the protein, either way, in both replicates (recomputed)
crizotinib = compound: C[C@@H](Oc1cc(-c2cnn(C3CCNCC3)c2)cnc1N)c1c(Cl)ccc(F)c1Cl [crizotinib]
Summary of the method: (§1)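 K562 cells at 2×10^6 cells/mL were given 10 μM compound for 30 min. Aliquots then went through 3 min of heating across 48°C-58°C, were pooled, and were extracted in PBS with 0.5% NP-40 at 4°C, and the supernatant after 21,000xg for 90 min was quantified by TMTpro 16plex LC-MS/MS with channel sums equalised. Thermal stability relative to control samples, from duplicates, is given as log2 fold change.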

[1] = compound: C[C@@H]1COCCN1C2=NC(=NC(=C2)C3(CC3)S(=O)(=O)C)C4=C5C=CNC5=CC=C4
Summary of the method: as §1

[2] = compound: C[C@H](C1=CC=C(C=C1)C(=O)NC2=C3C=CNC3=NC=C2)N
Summary of the method: as §1

duvelisib = compound: C[C@H](Nc1ncnc2nc[nH]c12)c1cc2cccc(Cl)c2c(=O)n1-c1ccccc1 [duvelisib]
Summary of the method: as §1

gandotinib = compound: Cc1cc(Nc2cc(CN3CCOCC3)c3nc(C)c(Cc4ccc(Cl)cc4F)n3n2)n[nH]1 [gandotinib]
Summary of the method: as §1

tozasertib = compound: Cc1cc(Nc2cc(N3CCN(C)CC3)nc(Sc3ccc(NC(=O)C4CC4)cc3)n2)n[nH]1 [tozasertib]
Summary of the method: as §1

[3] = compound: Cc1cc(SCc2sc(-c3ccc(C(F)(F)F)cc3)nc2C)ccc1OCC(=O)O
Summary of the method: as §1

doramapimod = compound: Cc1ccc(-n2nc(C(C)(C)C)cc2NC(=O)Nc2ccc(OCCN3CCOCC3)c3ccccc23)cc1 [doramapimod]
Summary of the method: as §1

ispinesib = compound: Cc1ccc(C(=O)N(CCCN)[C@@H](c2nc3cc(Cl)ccc3c(=O)n2Cc2ccccc2)C(C)C)cc1 [ispinesib]
Summary of the method: as §1

bafetinib = compound: Cc1ccc(NC(=O)c2ccc(CN3CC[C@H](N(C)C)C3)c(C(F)(F)F)c2)cc1Nc1nccc(-c2cncnc2)n1 [bafetinib]
Summary of the method: as §1

[4] = compound: Cc1cccc(CC(=O)N2CCc3c2ccc(-c2cn(C)c4ncnc(N)c24)c3F)n1
Summary of the method: as §1

nilotinib = compound: Cc1cn(-c2cc(NC(=O)c3ccc(C)c(Nc4nccc(-c5cccnc5)n4)c3)cc(C(F)(F)F)c2)cn1 [nilotinib]
Summary of the method: as §1

[5] = compound: Cc1nc(Nc2n[nH]c3c2CN(C(=O)N[C@H](CN(C)C)c2ccccc2)C3(C)C)c2sccc2n1
Summary of the method: as §1

dasatinib = compound: Cc1nc(Nc2ncc(C(=O)Nc3c(C)cccc3Cl)s2)cc(N2CCN(CCO)CC2)n1 [dasatinib]
Summary of the method: as §1

[6] = compound: Cc1ncc(-c2ccnc(Nc3ccc(S(C)(=O)=O)cc3)n2)n1C(C)C
Summary of the method: as §1

[7] = compound: Cn1cc(-c2ccc3c(c2)CCN3C(=O)Cc2cccc(C(F)(F)F)c2)c2c(N)ncnc21
Summary of the method: as §1

[8] = compound: Cn1cc(-c2ccc3nnc(C(F)(F)c4ccc5ncccc5c4)n3n2)cn1
Summary of the method: as §1

tipifarnib = compound: Cn1cncc1[C@@](N)(c1ccc(Cl)cc1)c1ccc2c(c1)c(-c1cccc(Cl)c1)cc(=O)n2C [tipifarnib]
Summary of the method: as §1

mubritinib = compound: FC(F)(F)c1ccc(/C=C/c2nc(COc3ccc(CCCCn4ccnn4)cc3)co2)cc1 [mubritinib]
Summary of the method: as §1

[9] = compound: CS(=O)(=O)c1ccc(-c2cnc(N)c(C(=O)Nc3ccccc3)n2)cc1
Summary of the method: as §1

Measured: log2 fold change

SCYL3 isoform 2 (UniProt Q8IZE3)
Chain of UniProt Q8IZE3 (Q8IZE3 whole entry, looked up): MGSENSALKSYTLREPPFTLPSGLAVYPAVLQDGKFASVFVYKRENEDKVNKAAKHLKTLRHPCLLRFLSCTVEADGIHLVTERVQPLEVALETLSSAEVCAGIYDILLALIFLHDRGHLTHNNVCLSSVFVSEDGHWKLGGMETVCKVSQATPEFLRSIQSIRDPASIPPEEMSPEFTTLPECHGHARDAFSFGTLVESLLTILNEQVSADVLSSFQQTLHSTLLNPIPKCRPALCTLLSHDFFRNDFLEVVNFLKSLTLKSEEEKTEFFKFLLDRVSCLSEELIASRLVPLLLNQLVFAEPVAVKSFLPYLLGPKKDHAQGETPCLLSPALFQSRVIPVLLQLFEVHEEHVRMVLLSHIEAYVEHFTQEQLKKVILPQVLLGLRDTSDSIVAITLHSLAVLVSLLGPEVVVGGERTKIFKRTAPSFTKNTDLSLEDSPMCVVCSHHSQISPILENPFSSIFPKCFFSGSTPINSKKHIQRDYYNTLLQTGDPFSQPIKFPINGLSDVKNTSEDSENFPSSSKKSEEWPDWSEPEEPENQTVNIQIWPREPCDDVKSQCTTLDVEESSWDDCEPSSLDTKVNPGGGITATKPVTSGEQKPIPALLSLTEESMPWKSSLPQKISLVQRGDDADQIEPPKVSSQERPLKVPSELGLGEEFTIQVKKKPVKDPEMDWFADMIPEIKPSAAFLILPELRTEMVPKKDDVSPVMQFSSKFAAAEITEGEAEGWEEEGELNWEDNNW
inactive: crizotinib -0.118 | [1] -0.106 | [2] -0.044 | duvelisib 0.129 | gandotinib -0.069 | tozasertib -0.113 | [3] -0.024 | doramapimod -0.01 | ispinesib -0.041 | bafetinib -0.056 | [4] -0.017 | nilotinib -0.215 | [5] -0.167 | dasatinib -0.124 | [6] 0.111 | [7] -0.062 | [8] -0.05 | tipifarnib 0.044 | mubritinib 0.032

SEPTIN5 (UniProt G3XAH0)
inactive: [9] -0.042 | [1] 0.087 | [2] -0.089 | duvelisib -0.032 | gandotinib -0.153 | tozasertib -0.028 | [3] -0.036 | ispinesib -0.017 | bafetinib -0.038 | [4] -0.013 | nilotinib -0.05 | [5] -0.024 | dasatinib -0.049 | [6] -0.008 | [7] -0.05 | [8] 0.082 | tipifarnib 0.006 | mubritinib -0.011

SEMG2 (UniProt Q02383)
Chain of UniProt Q02383 (Q02383 whole entry, looked up): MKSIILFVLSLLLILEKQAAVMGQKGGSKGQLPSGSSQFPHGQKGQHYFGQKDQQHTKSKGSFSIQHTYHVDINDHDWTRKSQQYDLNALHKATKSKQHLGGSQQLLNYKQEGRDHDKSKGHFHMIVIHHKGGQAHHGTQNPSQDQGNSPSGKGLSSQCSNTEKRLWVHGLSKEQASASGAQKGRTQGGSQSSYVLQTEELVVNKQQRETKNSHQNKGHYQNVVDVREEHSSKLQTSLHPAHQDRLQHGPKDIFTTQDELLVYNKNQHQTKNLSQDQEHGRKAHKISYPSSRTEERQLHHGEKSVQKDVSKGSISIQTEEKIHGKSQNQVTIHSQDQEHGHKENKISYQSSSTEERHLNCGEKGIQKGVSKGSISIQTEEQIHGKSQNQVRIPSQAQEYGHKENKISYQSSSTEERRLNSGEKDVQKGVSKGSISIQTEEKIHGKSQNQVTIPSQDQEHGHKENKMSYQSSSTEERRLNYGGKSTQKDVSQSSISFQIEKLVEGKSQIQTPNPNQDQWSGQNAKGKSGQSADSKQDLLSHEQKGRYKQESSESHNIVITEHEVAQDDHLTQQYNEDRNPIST
inactive: [9] -0.058 | [1] 0.096 | [2] -0.021 | gandotinib -0.032 | tozasertib -0.043 | bafetinib -0.089 | [4] 0.016 | nilotinib -0.083 | [5] 0.056 | [6] 0.003 | [7] 0.008 | mubritinib -0.044

RAP2C (UniProt Q9Y3L5)
Chain of UniProt Q9Y3L5 (Q9Y3L5 whole entry, looked up): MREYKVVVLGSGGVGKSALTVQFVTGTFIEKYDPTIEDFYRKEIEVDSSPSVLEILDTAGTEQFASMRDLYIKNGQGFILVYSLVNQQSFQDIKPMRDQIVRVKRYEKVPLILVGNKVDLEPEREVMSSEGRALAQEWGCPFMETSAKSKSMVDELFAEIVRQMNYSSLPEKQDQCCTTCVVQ
inactive: [9] -0.046 | [1] 0.007 | [2] -0.144 | duvelisib 0.06 | tozasertib -0.039 | [3] -0.108 | ispinesib 0.009 | bafetinib 0.115 | [4] 0.157 | nilotinib 0.181 | [5] 0.069 | dasatinib 0.018 | [6] 0.019 | [7] 0.047 | [8] -0.032 | tipifarnib 0.086 | mubritinib 0.041
active: gandotinib -0.742

RUNX1 isoform 8 (UniProt Q01196)
Chain of UniProt Q01196 (Q01196 whole entry, looked up): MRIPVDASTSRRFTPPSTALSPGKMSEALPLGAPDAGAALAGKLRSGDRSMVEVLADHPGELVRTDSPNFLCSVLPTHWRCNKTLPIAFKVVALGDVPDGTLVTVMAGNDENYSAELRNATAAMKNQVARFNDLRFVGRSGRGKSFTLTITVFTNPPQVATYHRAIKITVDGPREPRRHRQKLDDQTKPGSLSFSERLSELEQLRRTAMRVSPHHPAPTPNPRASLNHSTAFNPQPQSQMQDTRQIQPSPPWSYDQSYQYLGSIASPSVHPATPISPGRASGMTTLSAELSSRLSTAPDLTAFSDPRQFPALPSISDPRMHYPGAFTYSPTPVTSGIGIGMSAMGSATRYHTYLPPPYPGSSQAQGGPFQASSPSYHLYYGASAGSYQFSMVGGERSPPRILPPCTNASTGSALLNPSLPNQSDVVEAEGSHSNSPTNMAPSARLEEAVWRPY
inactive: [9] 0.106 | crizotinib -0.066 | [1] 0.089 | duvelisib -0.045 | gandotinib 0.088 | [3] 0.178 | doramapimod 0.054 | ispinesib 0.155 | bafetinib -0.149 | [4] -0.224 | nilotinib -0.07 | [5] -0.281 | dasatinib -0.082 | [6] -0.209 | [8] -0.104 | tipifarnib 0.001 | mubritinib 0.01
